Results published in PubChem BioAssay (NCATS).
Values joined by “and” are separate entries in the source; they are usually repeats but may differ in a detail not shown here. Equal entries are not always repeated. Records with an inconclusive call do not appear. Some structures have more than one record in an assay (separate samples or runs), and their calls can disagree. Active and inactive are the calls of the source. Calls follow the shape of the dose curve; as a rule, active = well fitted activation curve with a large enough effect in the signal ratio; inconclusive = small, poorly fitted or top-dose-only effect, or effect the other way, or a change in a side signal; inactive = flat fitted curve, though single readings scatter; the % refers to the signal ratio.

assay: qHTS assay for small molecule agonists of the antioxidant response element (ARE) signaling pathway (AID 651741); settings: HepG2 ARE-bla reporter, beta-lactamase FRET ratio, 16 h; series mostly up to 96 µM
Procedure, shortened: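 Reporter: beta-lactamase under ARE, stably in HepG2. Exposure: 16 h, 37 C, compounds delivered in DMSO by pin tool after 5 h cell preincubation. Readout: FRET substrate fluorescence after 2 h at RT.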
Potency is read from the fitted curve at half-maximal effect.

SMILES	Potency
[Cl][In]([Cl])[Cl]	29.8 µM (active)
C1CCC(NC2CCCCC2)CC1	inactive
O=S(=O)(c1ccc(Cl)cc1)c1ccc(Cl)cc1	66.8 µM (active)
CCCCOC(=O)c1ccccc1C(=O)OCc1ccccc1	inactive
O=S(=O)(O)C(F)(F)C(F)(F)C(F)(F)C(F)(F)C(F)(F)C(F)(F)C(F)(F)C(F)(F)F	inactive
Nc1ccc(Cl)cc1N	4.22 µM (active) and 27.3 µM (active)
O=[N+]([O-])/N=C1\NCCN1Cc1ccc(Cl)nc1	inactive
Nc1cccc2c(N)cccc12	27.3 µM (active)
CC(C)(c1ccc(O)cc1)c1ccc(O)cc1	42.2 µM (active) and 47.3 µM (active) and 30.6 µM (active)
CCOCCOC(C)=O	inactive
CN(C)NC(=O)CCC(=O)O	inactive
Nc1ccc(N=Nc2ccccc2)cc1	27.3 µM (active)
O=S(=O)(O)C(F)(F)C(F)(F)C(F)(F)C(F)(F)F	30.6 µM (active) and inactive
COCCOCCO	inactive
COc1nn(CSP(=S)(OC)OC)c(=O)s1	inactive
C=CC(=O)NCNC(=O)C=C	37.6 µM (active) and 30.6 µM (active)
CO/C=C(/C(=O)OC)c1ccccc1Oc1cc(Oc2ccccc2C#N)ncn1	13.7 µM (active)

SMILES	Potency
O=C(O)COc1ccccc1	inactive
O=[N+]([O-])c1cc([N+](=O)[O-])c2ccccc2c1	5.96 µM (active)
COc1ccc(C(c2ccc(OC)cc2)C(Cl)(Cl)Cl)cc1	33.5 µM (active) and 61.1 µM (active)
O=C(O)c1cc(Oc2ccc(C(F)(F)F)cc2Cl)ccc1[N+](=O)[O-]	inactive
COC(C)(C)CCCC(C)C/C=C/C(C)=C/C(=O)OC(C)C (stereo not drawn)	48.6 µM (active) and 66.8 µM (active)
CCCN(CCC)c1c([N+](=O)[O-])cc(S(N)(=O)=O)cc1[N+](=O)[O-]	61.1 µM (active)
O=[N+]([O-])c1c2ccccc2cc2ccccc12	53.1 µM (active)
CC(=O)[O][Hg][c]1ccccc1	47.3 µM (active)
CCCCC(CC)COC(=O)c1ccccc1C(=O)O (stereo not drawn)	54.5 µM (active)
CC(C)(O)C(=O)Nc1ccc([N+](=O)[O-])c(C(F)(F)F)c1	66.8 µM (active)
CC(C)(C)C(O)C(Oc1ccc(Cl)cc1)n1cncn1 (stereo not drawn)	inactive
ClC1=C(Cl)[C@]2(Cl)[C@@H]3[C@@H]4C[C@@H]([C@H]5O[C@@H]45)[C@@H]3[C@@]1(Cl)C2(Cl)Cl	54.5 µM (active)
CCCCCC[C@H]1C(=O)O[C@H](C)[C@H](NC(=O)c2cccc(NC=O)c2O)C(=O)O[C@@H](C)[C@@H]1OC(=O)CC(C)C	4.33 µM (active)
Nc1ccc([N+](=O)[O-])cc1O	13.3 µM (active) and 15.4 µM (active)
CS(=O)(=O)c1ccc(C(=O)C2C(=O)CCCC2=O)c([N+](=O)[O-])c1	54.5 µM (active)
O=C(O)C(Cl)Cl	inactive
